Screens from PubChem.
An excerpt weighted towards active compounds, which were near 2.1% of everything screened.
uPA surface inh – blocks generation of uPA at the cell surface; Potency, µM (top dose mostly 38.3 µM), without a hit: top-dose activity change, negative = inhibition, most hits filed as inhibitors; cell surface uPA generation assay, qHTS; 0.31% of 330,000 active; active = well fitted inhibition curve with a large enough effect; inconclusive = small, poorly fitted or top-dose-only effect; inactive = no such curve, though single readings can be large or run the other way; tested in mouse RAW 264.7 cells; also: potency is read from the fitted curve at half-maximal effect; % is scaled to controls: 0 for no effect and ±100 for the full control effect; nearly all actives have a fitted effect of over 55% in size
ClpP mod – qHTS Assay for Activators of ClpP. Potency, µM (titrated, usually from 57.5 µM), without a hit: at the top dose activity change, negative = active. purified B. subtilis ClpP, FRET peptide cleavage, 20 min. 1.9% of 340,000 active; active = well fitted falling curve with a large enough effect; inconclusive = small, poorly fitted or top-dose-only effect; inactive = no such curve, though single readings can be large or run the other way; also: potency is read from the fitted curve at half-maximal effect; the source files actives as falling curves though it sought activators and does not explain the sign; nearly all actives have a fitted effect of over 65% in size
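Buffer: 100 mM Tris/HCl pH8, 100 mM KCl, 0.05% low protease BSA, 2.5% glycerol, 0.01% Tween-20. ClpP 10 microg/mL final; 20 min RT; delta FRET normalized to ADEP and DMSO controls.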
Mito fusion act – mitochondrial division inhibition or fusion activation | S. cerevisiae fusion-defective mutant growth rescue, CellTiterGlo 48 h | Potency, µM (top dose mostly 46.1 µM), without a hit: at the top dose growth rescue (activation), most hits filed as activators | 0.23% of 320,000 active | AID 485298; also: potency is read from the fitted curve at half-maximal effect; % of control where 0% means no effect; nearly all actives have a fitted effect of over 45% in size
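Compounds are tested for their ability to restore growth of mitochondrial fusion-defective yeast strains at non-permissive 37C in YPEG medium over 48 hours. Viability is quantified by luciferase luminescence.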
B2AR arrestin – recruits beta-arrestin to the human beta2-adrenergic receptor; P07550; beta-arrestin recruitment to beta2AR, cell-based reporter; Potency, µM (series often up to 46.1 µM), without a hit: top-dose activation, hits mostly activators; 0.02% of 330,000 active; AID 492947;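 also: potency is read from the fitted curve at half-maximal effect; 0% = DMSO controls and full agonism = EC100 isoproterenol or metaproterenol; nearly all actives have a fitted effect of over 65% in size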
Target sequence (P07550 whole entry, looked up): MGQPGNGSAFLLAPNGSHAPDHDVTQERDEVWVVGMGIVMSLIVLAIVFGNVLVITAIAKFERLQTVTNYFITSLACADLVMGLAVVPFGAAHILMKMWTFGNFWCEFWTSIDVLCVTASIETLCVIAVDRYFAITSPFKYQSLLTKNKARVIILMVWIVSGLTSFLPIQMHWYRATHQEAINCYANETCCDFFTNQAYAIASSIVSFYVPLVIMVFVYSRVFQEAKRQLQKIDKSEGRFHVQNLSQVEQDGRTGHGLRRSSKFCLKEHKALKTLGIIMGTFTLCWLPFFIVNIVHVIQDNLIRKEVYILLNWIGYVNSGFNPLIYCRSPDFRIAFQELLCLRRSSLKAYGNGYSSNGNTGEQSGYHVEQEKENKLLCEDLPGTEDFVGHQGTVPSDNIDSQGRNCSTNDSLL
Giardia killer – Giardia lamblia killing | activity change, % at 7.66 µM, hits read low | 0.15% of 340,000 active | Giardia lamblia trophozoite viability; in the data active = activity change below about -80%; inconclusive = between about -30% and that limit;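 also: parasites exposed to compound for two days anaerobically before the ATP read; % is scaled to controls: 0 for no effect and ±100 for the full control effect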
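Compounds were tested on trophozoites seeded at 100 cells/well and held 48 hrs at 37 deg C anaerobically. An ATP-based luminescent kit measured the remaining live cells.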
p53 reactivator – mutant p53 re-activation in reporter cells | H1299 p53-A138V BP100-luciferase reporter, luminescence, 24 h | Potency, µM (highest dose often 92.2 µM), inactives show top-dose activity change, positive = activation, actives largely listed as activators | 0.063% of 320,000 active | AID 504706; also: potency is read from the fitted curve at half-maximal effect; % of control where 0% means no effect; nearly all actives have a fitted effect of over 45% in size
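p53-null H1299 cells stably carrying temperature-sensitive p53-A138V and a BP100-luciferase reporter were pinned with compounds (4-point, 1:5 series) and held 24 hrs at 37 deg C. Luminescence was read 10 min after detection reagent.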
* marks the source's active call; other numbers are inactive results; ? = inconclusive; . = not tested or not shown. Unless noted, calls follow the shape of the dose curve; as a rule, active = well fitted curve in the direction sought with a large enough effect; inconclusive = small, poorly fitted or top-dose-only effect, or another doubt; inactive = no such curve, though single readings can be large; an effect the other way counts as inactive or inconclusive.

SMILES | uPA surface inh | ClpP mod | Mito fusion act | B2AR arrestin | Giardia killer | p53 reactivator
COc1ccc(C(=O)c2oc3ccc(OC)cc3c2N)cc1 | 5.9% | 1.2% | ? | 0.5% | -4.1 | ?
Cc1ccc2cccc(SCC(=O)N3CCOCC3)c2n1 | 4.5% | 28.2µM* | -8.5% | ? | 1.7 | 7.9%
CCN(CC)C(=O)Cn1c(=O)n(-c2ccc(Cl)c(Cl)c2)c(=O)c2c(C)c(C(=O)N(CC)CC)sc21 | . | 4.2% | . | . | . | .
O=C(NN=C(c1ccccc1)c1ccccn1)c1ccccc1 | -1.9% | 1.3% | . | -0.7% | -0.5 | ?
CC(=O)Nc1ccc(SCC(=O)c2cc(C)n(-c3ccccc3)c2C)cc1 | 0.9% | ? | ? | 0.3% | ? | 68.4%
Cc1c(OCc2ccc(C(=O)O)o2)ccc2c3c(c(=O)oc12)CCC3 | 5.2% | 3.16µM* | 0.7% | 0.4% | 13.1 | -5.8%
O=C(O)CCc1ccc(-c2ccccc2)n1Cc1ccco1 | 2.3% | 28.2µM* | -3.1% | 3.0% | -8.2 | -0.5%
CC(Oc1ccccc1)C(=O)Nc1cccc(-c2nc3ccccc3[nH]2)c1 (configuration not stated) | 1.1% | 35.5µM* | -1.5% | -0.1% | 6.8 | ?
CC(Oc1ccc(F)cc1)C(=O)NCC1(N(C)C)CCCCC1 (configuration not stated) | . | 1.6% | . | . | . | .
COc1ccc(C(=O)C[C@@H]2OC[C@H](C(C)C)N2S(=O)(=O)c2ccc(C)cc2)cc1OC | . | -5.9% | . | . | . | .
CCCOC(=O)C[N+](C)(C)CCOC1CC2CCC1(C)C2(C)C (configuration not stated) | -7.0% | -0.4% | -3.5% | 0.0% | -3.9 | -0.7%
CC1(C(=O)Nc2cccc(-n3cnnn3)c2)Cc2ccccc2C(=O)O1 (configuration not stated) | 4.7% | 35.5µM* | . | -0.9% | 5.5 | -10.8%
CCc1cc2c(=O)c(-c3ccc4c(c3)OCO4)coc2c(CN(C)C)c1O | 3.9% | 3.7% | -3.0% | 2.6% | 7.2 | 4.5%
CCOC(=O)C(=CNc1ccc(N2CCCCC2)c(S(=O)(=O)Nc2ccccc2OC)c1)C(=O)OCC | 1.6% | 17.8µM* | . | . | 4.9 | .
CC(C)Oc1ccc(/C=N/NC(N)=S)cc1 | -11.8% | -0.3% | -2.1% | 16.4µM* | -15.7 | ?
CC(OC(=O)c1ccccc1NCc1ccco1)C(=O)Nc1ncc(Cl)cc1Cl (configuration not stated) | -0.3% | 31.6µM* | 1.8% | 0.2% | 7.7 | 3.7%
COc1ccc2[nH]c(=O)c(C(c3nnnn3CC3CCCO3)N3CCc4ccccc4C3)cc2c1 (configuration not stated) | -2.6% | 31.6µM* | 1.5% | -0.2% | -4.9 | -5.0%
Cc1ccccc1NC(=O)N1CCCC(c2nc(-c3ccc(C(C)C)cc3)no2)C1 (configuration not stated) | . | -0.1% | 3.6% | -0.3% | -12.9 | 44.7µM*
CC1CCc2[nH]c3ccc(C(=O)N(C)CC(=O)Nc4ccccc4Br)cc3c2C1 (configuration not stated) | 0.2% | 15.8µM* | ? | 0.2% | 4.3 | -10.9%
CCCCn1c(N)c(N(CC)C(=O)c2cccc(S(=O)(=O)N3CCCc4ccccc43)c2)c(=O)[nH]c1=O | -5.9% | 1.9% | -0.3% | -0.1% | 5.6 | 6.2%
CCc1cccc(C)c1NC(=O)CN1C(=O)c2c(c3ccccc3n2C)C1c1ccc(OC)cc1 (configuration not stated) | . | 25.1µM* | . | . | . | .
CN(C(=O)c1cc2c(s1)-c1ccc(Cl)cc1SC2)c1cccc(C(F)(F)F)c1 | . | -27.6% | . | . | . | .
Clc1ccc(CO/N=C/c2c(-c3ccccc3)nc3n2CCS3)c(Cl)c1 | 1.8% | 35.5µM* | 2.2% | -0.1% | -3.8 | -2.9%
Cc1ccc(S(=O)(=O)Nc2nc3ccccc3nc2NCc2ccco2)cc1 | ? | ? | 21.5% | 0.1% | -3.7 | ?
CC(C)(C)NC(=O)C(c1ccccc1F)n1c(=O)c(-c2ccccc2)nc2ccccc21 (configuration not stated) | . | -7.9% | . | . | . | .
O=C(Cc1ccccc1)NCC(=O)OCC(=O)c1ccc2ccccc2c1 | . | 28.2µM* | . | . | -9.7 | .
COc1cc2c(cc1NC(=O)c1cc(-c3ccncc3)nc3ccccc13)oc1ccccc12 | 1.0% | -24.7% | 0.2% | 0.4% | -2.1 | -4.8%
CCc1ccc(S(=O)(=O)c2nnn3c2nc(NCc2cccs2)c2sccc23)cc1 | . | 28.2µM* | . | . | . | .
CCCCNc1c(-c2ccc(SC(C)CC)cc2)nc2ccccn12 (configuration not stated) | 2µM* | 3.9% | -6.0% | -0.1% | -13.8 | ?
COCc1cc(=O)n2[nH]c(C)cc2n1 | -0.7% | 17.8µM* | -1.1% | -0.5% | 10.9 | 14.3%
